The campaign covered roughly 1,100 compounds. About 880 (80%) were called active. The rule behind the calls is not given here. The set was probably picked from earlier hits. The list shows a part of the results. Entries with a potency or affinity are not part of this list.
target: Induced myeloid leukemia cell differentiation protein Mcl-1 (Homo sapiens) (UniProt Q07820); test: Mcl-1 Noxa peptide disruption concentration-response – biochemical, TR-FRET, dose response (AID 1417); conditions: Mcl-1/Noxa peptide interaction, cell-free TR-FRET (terbium/rhodamine), 2 h; at 54 µM (top of the series);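 note: 100% = protein plus peptide without compound and 0% = peptide alone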
Sequence (Q07820 whole entry, looked up): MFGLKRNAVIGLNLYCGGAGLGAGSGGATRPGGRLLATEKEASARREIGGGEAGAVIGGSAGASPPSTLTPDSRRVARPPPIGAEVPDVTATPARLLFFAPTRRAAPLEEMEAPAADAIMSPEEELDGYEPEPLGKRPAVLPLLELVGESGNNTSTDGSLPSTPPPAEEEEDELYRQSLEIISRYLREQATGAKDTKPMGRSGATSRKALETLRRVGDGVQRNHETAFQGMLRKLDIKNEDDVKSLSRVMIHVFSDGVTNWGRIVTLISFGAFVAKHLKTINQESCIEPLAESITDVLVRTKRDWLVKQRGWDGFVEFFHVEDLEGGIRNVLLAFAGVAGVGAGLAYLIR

SMILES | percent of control (lower = inhibition)
CN(C)c1ccc(NC(=O)/C=C/c2c(Cl)cccc2Cl)cc1 | 80.1% (inactive)
CN(C)c1ccc(NC(=O)Nc2cccc(Cl)c2)cc1 | 49.6% (active)
c1ccc(Nc2cccc(Nc3ccccc3)c2)cc1 | 60.5% (inactive)
Cn1c(=O)c2c(nc(NCc3ccco3)n2CC(O)COc2ccccc2)n(C)c1=O (stereo not drawn) | 81.3% (inactive)
CCN1C(=O)/C(=C2/Sc3ccc(OC)cc3N2C)SC1=Nc1cccc(O)c1 | 54.8% (inactive)
N=C1/C(=C\c2ccc(-c3ccc(C(=O)O)cc3)o2)C(=O)N=C2SC=C(c3ccccc3)N12 | -1.95% (active)
COc1ccccc1C1NC=C([N+](=O)[O-])C=C1[N+](=O)[O-] (stereo not drawn) | 111% (inactive)
CC1CCCCC1NC(=O)c1ccc2c(c1)[nH]c(=O)n2C1CCCC1 (stereo not drawn) | 86.3% (inactive)
